Source: PubChem BioAssay AID1159506 (National Center for Advancing Translational Sciences (NCATS), 2015)
Whole data set: some 59,000 sequences, median the read-out near -0.00055, cut for the lowest 2% near -2. Only a selection was taken, and the lowest values are over-represented in it overall.

experiment: Identification of proteins required for the processing of the EWS-FLI1 nascent transcript; settings: TC32 Ewing sarcoma NR0B1-luc vs CMV-luc (EWS-FLI1 target promoter against control promoter), 48 h; screened at 20 nM (by protocol);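 note: robust z of luciferase light less the median z of siRNAs with the same seed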
How it was run: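 Three siRNAs per gene, each in a separate well at 20 nM, were transfected into TC32 cells bearing either reporter construct. Luminescence was measured two days on, and per-gene comparison relied on seed-corrected Z values.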

Sequence	seed-corrected z-score
AAAGACACCGUAGCUGAGG against MFNG	-0.181
UAUUAGCACAGUGUAAGGC against PDE10A	-0.276
UCAAUUACACCCUCAUUUG against SRSF6	-2.18
AAUAAAUCCAUCCUUGUUC against GUCA1C	-0.429
UAAUAGUCAGGUUCCCUGU against OR6C2	-0.02
UUCUUGAUCUUGGAUCUUU against DLX5	-0.846
UAUGAGUGCUCCACGAUGC against APOL3	0.115
UCUGGUACUCAGAAGGUCC against COPS5	1.12
UUUGGUGCACGUAACUUGG against C6orf203	-2.05
UAUUUCACCAUCUCCGAGC against MAGEF1	-2.32
AUUCUUACCACAACUAUCC against SRP14	-0.807
UUCUAAGAAAGCGAGCUGC against EID2B	-0.614
UUUGAUGCCGUCAUCAUCC against TMEM106C	0.22
AUCCGGAACCUGUAGAUCG against CCDC130	-0.0498
UCACUGUCAAACUCGUGCC against ARHGAP33	-2.08
AGUGAUGACAUUGAUAUCG against SYDE1	1.21
UCAUGUGGCAUUUCUGGGA against LOC642852	-2.43
UACAUCCUCAUUAUAGGUU against ZNRF2	-0.243
UACUCGAAGAUUUCCGUCC against SEC16B	-0.242
UAUCUAGCAGCUCUCCCAG against AMHR2	0.151
UACUGACUCCUUGUAUGCC against CSTF2T	0.0375

Sequence	seed-corrected z-score
UUCUGCGUCACUUUCUACC against CRNKL1	-0.902
UUGGGUAGUAGCAUAGCCU against SYNC	-2.19
UGAUAUUUUGGUGCGUUGU against FBXO45	0.68
UCCGGAAUGUCGAUGCCCU against DUX5	-0.471
UCUGCAACAAGAUCAACAG against POP5	0.345
AAGUUCAUAAGAUUCCAUG against MGP	0.212
UGCAGUACCAGGUUCAGGG against DOK1	0.361
AAUGCUUUUAAUGCUCUUC against CARHSP1	-0.968
UUUCGUAUAGAGCUUCUCC against DNAJC5B	-0.0232
AUAGGUGUUGAUACGAGCC against SATB1	-0.199
UCUAGAGUUAGGGUAUCUG against ARMC5	0.117
AUACUGUAGACGUACCUCU against F2R	-0.762
UAGAAUUUCUCGUACAACC against RALGPS1	0.75
UUCAGGGCGAGGUAAUCCU against HLA-G	-0.165
UAUGUAGCAAAUCACAGUA against TMEM39A	0.421
AAGGGUAUUGGGAUUGAGC against MAP3K13	0.023
AUGUAUUCCAUUCUCACCG against GRSF1	-4.16
UCAUGGGUCACGUCAGCUG against SLC2A1	-0.895
UCUUGUUCCACCACGUCUC against GRID2	0.102
UUCUCAUCAAACUCUACAC against OLFML3	0.213
UCACGAAGGAGUCUAUUCC against PRTN3	-3.15

Sequence	seed-corrected z-score
UUAGUUAUAACAUAUGACU against LINC00900	-0.697
UCCCAAUUCAGAUCUAUGG against FBXO42	0.112
UCCAUAAUCUGUUUCGCUG against INTS4	-1.43
AAACGUUUGGAGCCUCUUG against NOXO1	-2.35
AAGAGUAAUAGGCAAUUUC against SLC19A2	-0.574
AAUAUCCCAAUGUUCAUGC against FHDC1	-2.13
UAUCUUGAUCUGCCUCUCC against HOXB6	0.291
AGACGAUCAAGCUCUGGUG against CYB5R4	-0.548
UAUUAGACAGAACUCUUGG against TNRC6C	-14.8
GCCGCGUACUUGUUGUUGC against IGLL1	0.951
UAAAGACUACAAGCACAGC against OR51B5	-2.14
AGUGGAACAAGAUCUCAGU against NOL6	0.803
UUGGAAUACAUUGCCGUUC against SSR1	-0.807
UAUGUUUCUCGUCUCAACA against DNM1P49	-0.258
UGAGUUUCAUCAUAGUCUG against BMX	-4.87
UUGGGUUCUACAAGCUUCC against SDE2	-0.135
UUCCAGUUAAACUGUAGCC against LOC643770	-2.78
UGUAUUUUAUGUCUCUCCC against PLAC8L1	-0.115
UUAAUGGUCCUGUAGUAAC against MTMR1	0.139
UUCCUGAUUAGUAAUGUCG against RAB5B	0.136
UGCUGUUCAAGCGAAUGCC against DRG1	0.745

Sequence	seed-corrected z-score
UUGGAGAUCAAUCCAGCCU against CBFB	0.537
UGUUGUAGAAGGUAAACCC against CLRN3	-2.64
UUUUAUAGAGGGAUAUUCG against NPC2	1.05
UCCCGGGACAGCAUGUAGU against USP17L9P	0.146
UCGAUGAACAACCAUAUGC against PRKAA2	0.499
UAAUGCUUGAGGCACUUGG against CALHM2	0.134
UUGACUAUAACCUGAAGCC against OTX2	-2.79
AAAUGUACAGGGAUCCAGG against ACCSL	-2.2
UCUAGACCUAUGGACAGUC against WDFY2	-0.0809
AAAGUGGACACCAUAGACC against HGD	0.0682
UUUACGAUAAUCAACCUUC against BCO1	0.641
UAAGUUGCGAGCGUAGUGG against GAL3ST4	-3.11
UAGUCGAACACCAAGAGGG against CDH3	-0.271
UCAGGUGCAAUCUGACUCU against PPP1R1C	-2.4
AAAUAGGCAAGGAAUCUUG against LARP1BP1	-1.48
AACUCUUCUAUGUCGAAUG against ZNF551	-0.267
UCAGAGCGAUUUUCAGUAC against KCTD21	0.306
AUGGGUUCCAGCAACAAUC against TMEM65	0.797
UUCCCAUACCCUAUGGUCG against KCNK10	-0.13
AAUGGAUCCAAAGAGGCUA against KIFC2	0.744
UUUCAAUCCUGUAAGGGUC against CDC23	0.07
